# Experimental data from PubChem BioAssay (Tox21).
# Results filed as inconclusive are left out. Entries that show only a call come without a potency. The source made the active and inactive calls. Unless noted, calls come from the whole dose curve; as a rule, active = well fitted curve in the direction sought with a large enough effect in the repeat runs; inconclusive = weak or mixed curves; inactive = no such curve, though single readings can be large; an effect the other way counts as inactive or inconclusive.
# How the values were obtained:
# [1] = qHTS assay to identify small molecule antagonists of the thyroid receptor (TR) signaling pathway - cell viability counter screen (AID 743064); note: nearly all actives have a fitted effect of over 50% in size
# How it was run: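 Plate GH3.TRE-Luc cells; incubate 4 h at 37 °C; add compound, then T3 to 1 nM final; incubate 23.5 h; add CellTiter-Fluor; incubate 30 min at 37 °C, 5% CO2; read fluorescence.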
# [2] = qHTS assay to identify small molecule antagonists of the thyroid receptor (TR) signaling pathway (AID 743065); note: series mostly up to about 70 µM; nearly all actives have a fitted effect of over 55% in size
# How it was run: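 Antagonism measured as loss of luciferase signal in GH3 cells stably carrying a TRE-luciferase reporter, co-treated with compound and T3 (1 nM final) for 23.5 h at 37 C. Viability was read in the same well by CellTiter-Fluor.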
# [3] = tested on: thyroid hormone receptor (rat, GH3 cells); assay: qHTS assay to identify small molecule agonists of the thyroid receptor (TR) signaling pathway (AID 743066; calls by dose curve)
# [4] = biological target: Estrogen receptor (Homo sapiens) (UniProt P03372); assay: qHTS assay to identify small molecule antagonists of the estrogen receptor alpha (ER-alpha) signaling pathway (AID 743069; active = well fitted curve in the direction sought with a large enough effect in the signal ratio in the repeat runs, not every such curve was filed as active; the % refers to the signal ratio)
# Sequence of Estrogen receptor (Homo sapiens) (P03372 whole entry, looked up): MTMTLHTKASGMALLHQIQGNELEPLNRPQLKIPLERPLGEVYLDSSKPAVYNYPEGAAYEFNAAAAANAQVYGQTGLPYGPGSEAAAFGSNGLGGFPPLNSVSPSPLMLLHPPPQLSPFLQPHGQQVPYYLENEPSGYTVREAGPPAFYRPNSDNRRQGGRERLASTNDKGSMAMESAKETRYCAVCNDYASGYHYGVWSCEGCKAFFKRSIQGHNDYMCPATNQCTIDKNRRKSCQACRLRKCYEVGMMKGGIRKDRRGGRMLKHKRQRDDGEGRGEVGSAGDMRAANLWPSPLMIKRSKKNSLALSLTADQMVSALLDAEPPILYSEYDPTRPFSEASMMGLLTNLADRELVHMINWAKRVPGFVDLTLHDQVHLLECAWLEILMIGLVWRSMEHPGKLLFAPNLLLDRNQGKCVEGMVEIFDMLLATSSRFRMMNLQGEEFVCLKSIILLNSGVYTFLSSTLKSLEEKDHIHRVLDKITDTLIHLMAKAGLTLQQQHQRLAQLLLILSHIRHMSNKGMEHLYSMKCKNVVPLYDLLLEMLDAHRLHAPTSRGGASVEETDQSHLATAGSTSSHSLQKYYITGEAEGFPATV
# How it was run: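 Antagonist mode: compounds in DMSO were co-added with 17beta-estradiol to ER-alpha-bla HEK293 cells (2% charcoal-stripped serum) and left 18 h at 37C. Reporter inhibition was measured as FRET fluorescence after 2 h LiveBLAzer substrate at room temperature.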
# [5] = qHTS assay to identify small molecule antagonists of the estrogen receptor alpha (ER-alpha) signaling pathway - cell viability counter screen (AID 743074; calls by dose curve;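 note: HEK293 cells carrying ER-alpha-UAS-bla reporter stimulated with 17beta-estradiol; nearly all actives have a fitted effect of over 45% in size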)
# [6] = biological target: Estrogen receptor (Homo sapiens) (UniProt P03372); assay: qHTS assay to identify small molecule agonists of the estrogen receptor alpha (ER-alpha) signaling pathway (AID 743075; calls by dose curve;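 note: HEK293 GripTite cells with ER-alpha and UAS-driven beta-lactamase reporter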)
# [7] = biological target: Estrogen receptor (Homo sapiens) (UniProt P03372); assay: qHTS assay to identify small molecule agonists of the estrogen receptor alpha (ER-alpha) signaling pathway using the BG1 cell line (AID 743079); note: nearly all actives have a fitted effect of over 20% in size; note: potency is the fitted concentration of half-maximal effect
# [8] = qHTS assay to identify small molecule antagonists of the estrogen receptor alpha (ER-alpha) signaling pathway using the BG1 cell line (AID 743080; calls by dose curve;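 note: BG1 cells stimulated with 17beta-estradiol alongside compound; series mostly up to about 70 µM; nearly all actives have a fitted effect of over 25% in size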)
# How it was run: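 Seeding, 24 h rest, compound transfer from DMSO, 17beta-estradiol addition, 21.5 h incubation, CellTiter-Fluor (30 min, 37 C), then ONE-Glo (30 min, room temperature): this sequence was run on BG1-Luc-4E2 reporter cells.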
# [9] = qHTS assay to identify small molecule antagonists of the estrogen receptor alpha (ER-alpha) signaling pathway using the BG1 cell line - cell viability counter screen (AID 743081);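 note: compound given together with 17beta-estradiol as the ER stimulus; series mostly up to about 70 µM; nearly all actives have a fitted effect of over 45% in size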
# [10] = biological target: Aromatase (Homo sapiens) (UniProt P11511); assay: qHTS assay to identify aromatase inhibitors (AID 743083); note: series mostly up to about 70 µM; nearly all actives have a fitted effect of over 55% in size
# Sequence of Aromatase (Homo sapiens) (P11511 whole entry, looked up): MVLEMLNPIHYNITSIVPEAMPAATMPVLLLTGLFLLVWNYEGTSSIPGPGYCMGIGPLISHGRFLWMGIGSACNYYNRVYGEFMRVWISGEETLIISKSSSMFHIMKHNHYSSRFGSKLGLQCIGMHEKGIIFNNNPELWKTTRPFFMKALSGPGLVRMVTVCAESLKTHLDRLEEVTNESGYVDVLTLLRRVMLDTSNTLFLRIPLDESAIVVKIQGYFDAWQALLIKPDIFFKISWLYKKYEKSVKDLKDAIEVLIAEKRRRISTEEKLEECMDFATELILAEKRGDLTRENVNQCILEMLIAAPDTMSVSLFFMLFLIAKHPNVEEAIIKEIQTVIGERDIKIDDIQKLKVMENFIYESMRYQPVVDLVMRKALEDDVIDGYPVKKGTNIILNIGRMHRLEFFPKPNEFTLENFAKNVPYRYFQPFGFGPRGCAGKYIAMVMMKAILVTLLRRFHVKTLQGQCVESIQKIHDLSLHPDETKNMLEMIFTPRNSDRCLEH
# [11] = qHTS assay to identify aromatase inhibitors - cell viability counter screen (AID 743084);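 note: cells stimulated with testosterone during compound exposure; nearly all actives have a fitted effect of over 55% in size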
# [12] = biological target: Aryl hydrocarbon receptor (Homo sapiens) (UniProt P35869); assay: qHTS assay to identify small molecule that activate the aryl hydrocarbon receptor (AhR) signaling pathway (AID 743085);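 note: HG2L7.5c1 human HepG2 liver cells with stably integrated DRE-driven firefly reporter; series mostly up to about 70 µM; nearly all actives have a fitted effect of over 15% in size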
# Sequence of Aryl hydrocarbon receptor (Homo sapiens) (P35869 whole entry, looked up): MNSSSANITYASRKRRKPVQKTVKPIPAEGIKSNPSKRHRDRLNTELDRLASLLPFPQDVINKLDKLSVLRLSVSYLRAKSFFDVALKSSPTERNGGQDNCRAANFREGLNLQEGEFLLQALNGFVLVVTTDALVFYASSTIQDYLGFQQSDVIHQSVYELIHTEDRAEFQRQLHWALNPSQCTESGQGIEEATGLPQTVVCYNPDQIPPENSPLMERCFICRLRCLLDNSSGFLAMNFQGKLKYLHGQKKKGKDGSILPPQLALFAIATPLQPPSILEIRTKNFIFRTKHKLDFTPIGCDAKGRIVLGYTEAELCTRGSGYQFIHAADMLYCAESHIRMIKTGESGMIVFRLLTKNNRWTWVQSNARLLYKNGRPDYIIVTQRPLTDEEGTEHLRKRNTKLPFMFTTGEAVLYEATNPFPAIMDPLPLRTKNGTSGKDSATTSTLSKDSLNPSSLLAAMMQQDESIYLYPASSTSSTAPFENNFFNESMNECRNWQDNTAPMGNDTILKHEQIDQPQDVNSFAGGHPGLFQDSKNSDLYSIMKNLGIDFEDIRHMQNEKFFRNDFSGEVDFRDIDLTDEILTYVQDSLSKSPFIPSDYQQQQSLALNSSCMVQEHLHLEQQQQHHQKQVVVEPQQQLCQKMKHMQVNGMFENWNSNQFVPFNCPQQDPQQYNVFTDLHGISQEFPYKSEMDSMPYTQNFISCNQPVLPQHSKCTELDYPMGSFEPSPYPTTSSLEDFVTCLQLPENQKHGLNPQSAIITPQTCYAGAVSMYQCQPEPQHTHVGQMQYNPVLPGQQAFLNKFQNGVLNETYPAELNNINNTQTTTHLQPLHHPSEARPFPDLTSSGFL
# How it was run: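 Steps: seed HepG2-AhR-luc cells; allow 5 h at 37C; pin-transfer test compound or vehicle; incubate 24 h at 37C; add viability dye (30 min, 37C) and read fluorescence; add luciferase substrate (30 min, RT) and read luminescence.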
# [13] = qHTS assay to identify small molecule that activate the aryl hydrocarbon receptor (AhR) signaling pathway - cell viability counter screen (AID 743086);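 note: HepG2 liver cells carrying the AhR DRE luciferase reporter; series mostly up to about 70 µM; nearly all actives have a fitted effect of over 45% in size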
# How it was run: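 Cytotoxicity counter screen: CellTiter-Fluor signal (30 min, 37 C) in 4000 HepG2 cells/well carrying the DRE-luciferase reporter, following 24 h compound exposure at 37 C.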
# [14] = qHTS assay for small molecule agonists of the antioxidant response element (ARE) signaling pathway - cell viability counter screen (AID 743203; calls by dose curve; note: nearly all actives have a fitted effect of over 55% in size)
# How it was run: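 ATP content via CellTiter-Glo luminescence served as the viability measure. Cells: ARE-bla HepG2, 2,000 per well. Exposure: 16 hrs, 37C/5% CO2.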
# [15] = qHTS assay for small molecule activators of the heat shock response signaling pathway - cell viability counter screen (AID 743209); note: nearly all actives have a fitted effect of over 50% in size
# How it was run: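 Compounds dissolved in DMSO were added to overnight-plated HSE-bla HeLa cells and left 5 h at 37 C. Cell viability was quantified by luminescence using CellTiter-Glo.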
# [16] = qHTS assay for small molecule activators of the heat shock response signaling pathway (AID 743210; active = well fitted activation curve with a large enough effect in the signal ratio in the repeat runs, with a control signal flat, not every such curve was filed as active; the % refers to the signal ratio; note: series mostly up to about 63 µM)
# How it was run: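 Compound exposure lasted 5 h at 37 C in HeLa cells carrying a heat-shock-element-driven beta-lactamase reporter. Read-out: fluorescence intensity after 2.5 h room-temperature loading with LiveBLAzer B/G FRET substrate.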
# [17] = biological target: Peroxisome proliferator-activated receptor gamma (Homo sapiens) (UniProt P37231); assay: qHTS assay to identify small molecule agonists of the peroxisome proliferator-activated receptor gamma (PPARg) signaling pathway (AID 743094; active = well fitted activation curve with a large enough effect in the signal ratio in the repeat runs, not every such curve was filed as active; the % refers to the signal ratio)
# Sequence of Peroxisome proliferator-activated receptor gamma (Homo sapiens) (P37231 whole entry, looked up): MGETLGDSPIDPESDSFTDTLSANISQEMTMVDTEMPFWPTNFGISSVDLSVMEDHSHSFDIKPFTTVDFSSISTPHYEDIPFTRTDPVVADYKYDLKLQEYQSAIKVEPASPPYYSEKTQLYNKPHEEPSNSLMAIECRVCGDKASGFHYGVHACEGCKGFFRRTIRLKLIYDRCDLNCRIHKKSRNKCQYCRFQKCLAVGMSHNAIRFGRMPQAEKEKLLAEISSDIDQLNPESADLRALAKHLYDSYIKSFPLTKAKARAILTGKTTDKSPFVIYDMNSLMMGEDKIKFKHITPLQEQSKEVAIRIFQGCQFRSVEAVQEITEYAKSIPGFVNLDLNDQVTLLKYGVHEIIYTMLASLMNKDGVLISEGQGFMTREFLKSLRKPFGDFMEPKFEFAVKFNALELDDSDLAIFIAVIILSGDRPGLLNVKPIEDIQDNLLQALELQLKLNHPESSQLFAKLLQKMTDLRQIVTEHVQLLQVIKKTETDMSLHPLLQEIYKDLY
# How it was run: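 Agonism was assessed in a beta-lactamase reporter system, HEK293H cells with a stably integrated UAS-bla construct under PPARg control; the 17 h treatment at 37C preceded a 1 h room-temperature FRET substrate read.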
# [18] = qHTS assay to identify small molecule antagonists of the peroxisome proliferator-activated receptor gamma (PPARg) signaling pathway - cell viability counter screen (AID 743194); note: nearly all actives have a fitted effect of over 55% in size
# How it was run: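 Viability was measured as CellTiter-Glo luminescence in GeneBLAzer PPARg UAS-bla HEK293H cells. These cells had been exposed 17 h at 37 C to compounds together with rosiglitazone at 50 nM final, with the beta-lactamase readout taken in the same wells.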
# [19] = biological target: Peroxisome proliferator-activated receptor gamma (Homo sapiens) (UniProt P37231); assay: qHTS assay to identify small molecule antagonists of the peroxisome proliferator-activated receptor gamma (PPARg) signaling pathway (AID 743191; calls by dose curve; note: series mostly up to about 63 µM; nearly all actives have a fitted effect of over 30% in size)
# How it was run: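 Beta-lactamase reporter under UAS control in HEK293H PPARg-bla cells; compound treatment 17 h at 37C. Read-out: fluorescence intensity after 1 h room-temperature incubation with LiveBLAzer B/G FRET substrate.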
# [20] = qHTS assay for small molecule agonists of the antioxidant response element (ARE) signaling pathway (AID 743202; active = well fitted activation curve with a large enough effect in the signal ratio in the repeat runs, not every such curve was filed as active; the % refers to the signal ratio)
# How it was run: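 After 16 hours of compound treatment at 37 C, HepG2 cells with a stably integrated ARE-driven beta-lactamase reporter were loaded 2 hours at room temperature with LiveBLAzer B/G FRET substrate and fluorescence intensity measured.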
SMILES,Potency [1],Potency [2],Potency [3],Potency [4],outcome [5],Potency [6],Potency [7],Potency [8],Potency [9],Potency [10],Potency [11],Potency [12],Potency [13],Potency [14],Potency [15],outcome [16],Potency [17],Potency [18],Potency [19],Potency [20]
N=C(N=C(N)N)N1CCOCC1,inactive,inactive,inactive,inactive,inactive,inactive,inactive,inactive,inactive,inactive,inactive,inactive,inactive,inactive,inactive,inactive,,,,
C[C@H](CCC(=O)O)[C@H]1CC[C@H]2[C@@H]3[C@H](O)C[C@@H]4C[C@H](O)CC[C@]4(C)[C@H]3CC[C@]12C,inactive,inactive,inactive,inactive,inactive,inactive,inactive,inactive,inactive,inactive,inactive,inactive,inactive,inactive,inactive,inactive,inactive,inactive,,
COCCOCCOCCOCCOC,inactive,inactive,inactive,inactive,inactive,inactive,inactive,inactive,inactive,inactive,inactive,inactive,inactive,inactive,inactive,,inactive,inactive,inactive,inactive
CCCCOC(O)CC (centres undefined),inactive,inactive,inactive,inactive,inactive,inactive,inactive,inactive,inactive,inactive,inactive,inactive,inactive,inactive,inactive,inactive,inactive,,inactive,inactive
O=C(C(=O)c1ccc(Br)cc1)c1ccc(Br)cc1,inactive,inactive,inactive,inactive,inactive,inactive,inactive,inactive,inactive,inactive,inactive,inactive,inactive,inactive,inactive,inactive,inactive,inactive,inactive,inactive
NCCCOCCOCCOCCCN,inactive,inactive,inactive,inactive,inactive,inactive,inactive,inactive,inactive,inactive,inactive,inactive,inactive,inactive,inactive,inactive,inactive,inactive,inactive,
CCCCCCCCCCCCCCC1CO1 (centres undefined),inactive,inactive,inactive,inactive,inactive,inactive,inactive,inactive,inactive,inactive,inactive,inactive,inactive,inactive,,inactive,inactive,,,inactive
CCCCCCCCCCCCCCCBr,inactive,inactive,inactive,inactive,inactive,inactive,inactive,inactive,inactive,inactive,inactive,inactive,inactive,inactive,inactive,inactive,inactive,inactive,inactive,inactive
O=C(Cl)c1ccc([N+](=O)[O-])cc1,inactive,inactive,inactive,inactive,inactive,inactive,inactive,inactive,inactive,inactive,inactive,,inactive,inactive,inactive,inactive,inactive,inactive,inactive,inactive
CC(=O)CC(=O)c1ccccc1,inactive,inactive,inactive,inactive,inactive,inactive,34.6 µM (active),inactive,inactive,inactive,inactive,inactive,inactive,inactive,inactive,inactive,,inactive,,inactive
CCOC(=O)CC(=O)c1cc(F)c(Cl)nc1Cl,inactive,inactive,inactive,inactive,inactive,inactive,inactive,inactive,inactive,inactive,inactive,inactive,inactive,inactive,inactive,inactive,inactive,inactive,inactive,inactive
Cc1ccc(C(N)=O)cc1N,inactive,inactive,inactive,inactive,inactive,inactive,inactive,inactive,inactive,inactive,inactive,,inactive,inactive,inactive,inactive,inactive,inactive,,inactive
CC[C@H](C)[C@H](N)C(=O)O,inactive,inactive,inactive,inactive,inactive,inactive,inactive,inactive,inactive,inactive,inactive,inactive,inactive,,,inactive,inactive,inactive,inactive,inactive
C=C(C)C(=O)OCCN(C)C,inactive,inactive,inactive,inactive,inactive,inactive,inactive,inactive,inactive,inactive,inactive,inactive,inactive,inactive,inactive,inactive,inactive,inactive,inactive,
c1ccc(CNCc2ccccc2)cc1,inactive,inactive,inactive,inactive,inactive,inactive,inactive,inactive,inactive,inactive,inactive,inactive,inactive,inactive,inactive,inactive,inactive,inactive,,inactive
